Screening data from PubChem.
Shown are actives, neighbours in structure and some others; about 2% of the full set was active somewhere.
GalR3 antag = antagonists of human GalR3; inhibition, % at 3 µM; HEK293 GalR3-CNG cAMP membrane potential fluorescence; galR3 body fused to GalR1 C-terminus; 360,000 tested, 0.44% active;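 active = inhibition above the screen-wide average plus 3 SD, cut at about 13% in these data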;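 note: forskolin and galanin both at EC90 stimulate the cells; cAMP rise reported by CNG channel membrane potential dye signal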
Target sequence (O60755 1-299 limits assumed): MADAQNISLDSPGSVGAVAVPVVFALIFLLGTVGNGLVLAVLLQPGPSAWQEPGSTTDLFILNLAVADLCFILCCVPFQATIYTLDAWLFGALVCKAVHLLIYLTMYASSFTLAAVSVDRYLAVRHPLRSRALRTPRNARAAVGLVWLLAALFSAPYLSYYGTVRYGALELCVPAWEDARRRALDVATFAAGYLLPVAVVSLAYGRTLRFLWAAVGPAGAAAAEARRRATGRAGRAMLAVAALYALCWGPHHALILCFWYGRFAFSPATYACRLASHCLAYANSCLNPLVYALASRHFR
Jurkat NFkB inh = inhibitors of the PMA/ionomycin-induced NF-kB reporter in Jurkat cells. 330,000 tested, 0.53% active. AID 435003. PMA/ionomycin-induced NF-kB luciferase reporter, luminescence. inhibition, % at 4 µM; in the data active = inhibition above about 50%
Gli-Sufu block = antagonists of Gli-Sufu signaling | Sufu-KO-LIGHT fibroblasts, Gli luciferase reporter luminescence | inhibition, % at 5 µM | 340,000 tested, 0.74% active;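 active = inhibition above about 55%, limit read from the data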
NR2F2 inh = blocks human COUP-TFII nuclear receptor; P24468; HEK293T NGFI-A luciferase reporter, luminescence; inhibition, % at 8.6 µM; 370,000 tested, 0.7% active; AID 686940;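 active = inhibition above a per-plate cutoff, mean inhibition of test wells between control levels plus 3 SD, cut at about 38% in these data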;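 note: cells cotransfected with COUP-TFII expression vector driving the NGFI-A reporter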
697 NFkB inh = inhibitors of the PMA/ionomycin-induced NF-kB reporter in 697 B cells | 697 B-cell NF-kB luciferase reporter, 16 h | inhibition, % at 4 µM | 330,000 tested, 0.33% active | AID 435022; in the data active = inhibition above about 35%
Gli antag conf = Gli-SUFU antagonism confirmation, single concentration | shares compounds with Gli-Sufu block | Sufu-KO-LIGHT cells, Gli luciferase reporter, luminescence | inhibition, % at 5 µM | 2,500 tested, 40% active | AID 602428;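 active = mean inhibition at 5 µM reaching about 45%, limit read from the data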
SufuKO cytotox = cytotoxicity counter-screen for Gli-SUFU antagonists; Sufu-KO-LIGHT cells cytotoxicity, ATP luminescence; shares compounds with Gli-Sufu block; 2,500 tested, 32% active; cytotoxicity, % at 5 µM;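 active = mean cytotoxicity at 5 µM above about 25%, limit read from the data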;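 note: cells exposed to compound overnight for roughly 16 to 18 hours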
Wnt3a cs = counter-screen for Gli-SUFU antagonists: Wnt3a reporter inhibition. AID 651995. Wnt-LIGHT cells, Wnt3a-driven luciferase reporter, luminescence. inhibition, % at 6.25 µM. 2,500 tested, 20% active. shares compounds with Gli-Sufu block;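 active = mean inhibition above about 25%, limit read from the data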
Numbers stand for hits; - = inactive; . = not tested or not shown.

SMILES	GalR3 antag	Jurkat NFkB inh	Gli-Sufu block	NR2F2 inh	697 NFkB inh	Gli antag conf	SufuKO cytotox	Wnt3a cs
O=C(C[N+]1(CC#Cc2ccccc2)CCCCC1)c1ccccc1	-	-	-	-	-	.	.	.
COc1ccc2[nH]c(-c3cccc(F)c3)cc(=O)c2c1	-	-	-	-	-	.	.	.
CC(C)(C)c1[nH]nc2c1C(c1ccco1)C(C#N)=C(N)O2 (stereo not given)	-	-	-	-	-	-	-	-
CCC(=O)N1CCC(C(=O)NC2CCCc3ccccc32)CC1 (stereo not given)	.	.	.	-	.	.	.	.
CCOC(=O)C1(Cc2ccccc2)CCN(Cc2ccccc2[N+](=O)[O-])CC1	.	.	.	-	.	.	.	.
CC(C)N(Cc1ccccc1)S(=O)(=O)c1ccc(F)cc1	-	-	59.4	-	-	48.7	33.6	32.8
O=C(O)c1ccc(NC(=O)c2cccc(C(=O)Nc3ccc(C(=O)O)cc3)n2)cc1	-	-	66	-	-	-	-	-
O=C(NCCCc1ccccc1)[C@H](Cc1c[nH]c2ccccc12)NC1(C(=O)NCCc2c[nH]c3ccccc23)CCOCC1	.	.	.	-	.	.	.	.
CC1(C)Cc2c(cnn2-c2ccccc2)C(NC(=O)c2ccc[n+]([O-])c2)C1 (stereo not given)	-	-	-	-	-	-	-	-
COc1nc(OC)nc(N2CCC(C(=O)N(C)Cc3ccccc3F)CC2)n1	.	.	.	-	.	.	.	.
CCCCC(=O)N1CCC(NS(=O)(=O)c2ccc3c(c2)CCN3C(C)=O)CC1	.	.	.	-	.	.	.	.
CC(=O)Oc1ccccc1/C=C/c1nc2ccccc2c(=O)o1	-	-	-	-	-	.	.	.
CCCC[C@@H]1CNC(=S)N1CC1CCCCC1	-	-	-	-	-	.	.	.
CCc1ccccc1NC(=O)C1CCC(=O)N(c2ccc(OC)cc2)C1c1ccc(OC)cc1 (stereo not given)	.	.	.	-	.	.	.	.
Cc1nc2ccccc2nc(C)c1=NOCc1cccc(F)c1	-	-	66	-	-	-	-	-
COc1ccccc1NC(=O)c1ccc2c(c1)N(CC#N)C(=O)C(C)(C)O2	-	-	-	-	-	-	-	-
NC(=O)c1ccc(NC(=O)Nc2ccc3c(c2)OCO3)cc1	-	-	-	-	-	.	.	.
CCCCNS(=O)(=O)c1ccc(S(=O)(=O)NCc2ccncc2)cc1	-	-	56.8	-	-	59.4	36.8	-
Cc1oc(-c2ccccc2Cl)nc1CSCC(=O)NC1CCCC1	-	-	-	-	-	.	.	.
C/C(=N\Nc1ccc2nncn2n1)c1ccc(Br)s1	-	-	62	-	-	-	-	-
Cc1cc(C(=O)Nc2ccc(Cl)c(Cl)c2)n(-c2ccccc2)n1	.	.	.	-	.	.	.	.
CC1CCN(C(=S)Nc2ccc(F)cc2)CC1	-	-	64	-	-	-	-	-
COc1cc(C)ccc1OCC(=O)OCC(=O)c1[nH]c(C)c(C(C)=O)c1C	-	-	-	-	-	.	.	.
Brc1ccccc1-c1nnc(-c2cccnc2)o1	-	-	-	-	-	.	.	.
O=C(N/N=C/c1cc(Cl)ccc1O)c1ccc(Br)cc1	-	.	75.9	-	.	59.2	28.9	58.1
SMILES	GalR3 antag	Jurkat NFkB inh	Gli-Sufu block	NR2F2 inh	697 NFkB inh	Gli antag conf	SufuKO cytotox	Wnt3a cs
N#Cc1c(N)nc2c(c1-c1ccco1)CCCCC2	-	-	98	-	-	-	-	-
O=C(CSc1nnc(-c2ccncc2)n1-c1ccccc1)Nc1ccc2c(c1)OCCO2	.	.	.	-	.	.	.	.
COC(=O)C[C@H]1CC[C@@H]2[C@@H](COc3ccc(NC(=O)C4CCCCC4)cc3C(=O)N2C)O1	.	.	.	-	.	.	.	.
CCn1c(SCC(=O)NN=Cc2cccc(OCc3ccccc3)c2)nnc1-c1ccc(OC)c(OC)c1	.	.	.	-	.	.	.	.
O=C(Nc1cccc(S(=O)(=O)N2CCCCC2)c1)c1ccc(OCC2CCCO2)cc1 (stereo not given)	-	-	-	-	-	.	.	.
COc1ccc(S[C@]2(C(=O)N(C)C)CC(=O)N(c3ccsc3)[C@@H]2c2ccc(OC)cc2)cc1	.	.	.	-	.	.	.	.
CCOC(=O)C1(CCOc2ccccc2)CCN(Cc2nccn2CC)CC1	-	-	-	-	-	.	.	.
c1ccc(Nc2nc(NCC3CCCO3)c3ccccc3n2)cc1 (stereo not given)	-	-	57	-	-	45	36	28
C/C(=N\NC(=O)c1ccn(C)n1)c1ccc(NC(=O)C2CCC2)cc1	-	-	71.9	-	-	-	-	-
Cc1cc(C)cc(OCC(=O)NCC2CCCO2)c1 (stereo not given)	-	-	71.2	-	-	-	-	37.7
CCc1nn(CCCC(=O)NCc2ccccc2Br)c(=O)c2cc3occc3n12	-	-	82.1	-	-	-	-	-
COC(=O)c1c(C)oc2ccc(N(C(=O)c3ccncc3)S(=O)(=O)c3ccc(C)cc3)cc12	.	-	-	.	-	.	.	.
CCN1C/C(=C\c2cc(OC)c(OC)c(OC)c2)C2=NN(c3ccccc3)C(c3cc(OC)c(OC)c(OC)c3)C2C1 (stereo not given)	-	.	-	-	.	-	-	-
Cc1ccc(/C=N/NC(=O)Cn2nccc2C)o1	-	-	60	-	-	-	-	-
COC(=O)[C@@]12CCCCN1[C@H](c1ccc(-c3ccc(OC)cc3)cc1)[C@H]1C(=O)N(C)C(=O)[C@H]12	-	-	-	-	-	.	.	.
Cc1cccc(C(=O)Nc2nc3ncccn3c2-c2ccccc2)c1	.	.	.	-	.	.	.	.
CCOC(=O)CNC(=O)c1c(C)nn(-c2ccccc2)c1Cl	-	-	95	-	-	-	-	-
C[C@H]1[C@@H](OC(=O)NCc2ccc(Cl)cc2)CC[C@@]23CCCN2C(=O)CCC[C@@H]13	.	.	.	-	.	.	.	.
COc1ccc(F)cc1CN1CCN(C(=O)CCC(=O)Nc2nnc(C(C)C)s2)CC1	-	-	96	-	-	-	-	-
O=[N+]([O-])c1ccc(C[n+]2cc(-c3ccc(Cl)c(Cl)c3)n3c2CCCCC3)cc1	-	-	-	-	-	.	.	.
O=C(Cc1ccccc1)Nc1scc(-c2ccccc2)c1C(=O)N1CCOCC1	.	-	-	.	-	.	.	.
CC1CCN(c2ccc(C(=O)O)cc2NS(=O)(=O)c2cccc3cccnc23)CC1	.	.	.	-	.	.	.	.
COCCN(C(=O)COC(=O)C1CCC(C(C)(C)C)CC1)c1c(N)n(Cc2ccccc2)c(=O)[nH]c1=O (stereo not given)	-	-	72.4	-	-	81.1	28.1	-
CCOC(=O)C1(CCc2ccccc2)CCN(Cc2cccc3nccnc23)CC1	-	-	-	-	-	-	-	-
CC(C)NC(=O)N[C@H]1C[C@@H]2O[C@H](CO)CC[C@@H]2O[C@@H]1CCc1ccc(-c2ccccc2F)cc1	.	.	.	-	.	.	.	.
O=C(Nc1nnc(-c2ccco2)o1)c1ccc2ccccc2c1	-	-	97	-	-	-	-	-
CC(=O)/C(C#N)=C1\NC(=O)C(Cc2ccc(F)cc2)S1 (stereo not given)	-	-	-	-	-	.	.	.
O=C(c1ccco1)N1CCN(c2ccnc3cc(Cl)ccc23)CC1	-	-	-	-	-	-	-	-
CCCC(C)C(=O)Nc1ccccc1C(=O)OCC (stereo not given)	-	-	99.8	-	-	-	-	-
